Read-outs that look alike come from different tables or passages of the source. Whole data set: some 68,000 compounds, median “% viability” near 1.1, cut for the lowest 2% near 0.96. Only a selection was taken, and the lowest values are over-represented in it overall. The numbers are fractions of the control, whatever unit the source prints.
Test system: P. falciparum (NF54) stage V gametocytes
Design: Mature stage V gametocyte viability, MitoTracker Red CMXRos high-content imaging
Conditions: primary screen, n=2, fraction of DMSO control, 72 h, 2 µM, inhibitor

SMILES: Cc1ncc(CN2CCc3c([nH]c4cc(C5CC5)nn4c3=O)C2)n1C [DDD01058398]
- % viability: 1.038%

SMILES: COc1cc2c(cc1-c1nc3c[nH]n(C(C)C)c-3n1)OCO2 [DDD01249461]
- % viability: 1.226%

SMILES: Cn1nc(C2CCC2)c(-c2ccc3c(c2)OCO3)c1N [DDD01074643]
- % viability: 1.107%

SMILES: Cc1cc(=O)n2nc(C3CCN(C(=O)c4ccccn4)CC3)cc2[nH]1 [DDD01057174]
- % viability: 1.036%

SMILES: Cc1cc(=O)n(-c2ccc3nnc(C)n3n2)[nH]1 [DDD01038570]
- % viability: 1.151%

SMILES: COCC(=O)Nc1[nH]nc2c1c(C)nn2Cc1cccc(OC)c1 [DDD01063147]
- % viability: 1.204%

SMILES: Cc1[nH]n(C2CCS(=O)(=O)C2)c(=O)c1Cc1ccc(Br)cc1 (centres unmarked) [DDD01026979]
- % viability: 1.197%

SMILES: CCc1c(C)nn2c(=O)cc(C3CCN(C(=O)c4ccccn4)C3)[nH]c12 (centres unmarked) [DDD01056906]
- % viability: 1.115%

SMILES: COc1cccc(F)c1-c1nc2c(C3CC3)[nH]n(C)c-2n1 [DDD01246655]
- % viability: 1.144%

SMILES: CC(NC(=O)CCC1=NC(=C2N=CN=N2)NO1)c1ccc(F)cc1F (centres unmarked) [DDD01068293]
- % viability: 1.218%

SMILES: CCc1c(C)nn2c(=O)cc(C3CCN(C(=O)c4cnn(C)c4)C3)[nH]c12 (centres unmarked) [DDD01056908]
- % viability: 1.149%

SMILES: Cc1[nH]n(C2CCCC2)c2nc(C(C)(C)CN3CCN(C)CC3)nc1-2 [DDD01248613]
- % viability: 1.14%

SMILES: CCc1c(C)[nH]c2cc(C3CCN(CCc4ccccc4)C3)nn2c1=O (centres unmarked) [DDD01060567]
- % viability: 1.041%

SMILES: Cc1ccccc1CN(C)C(=O)CCC1=NC(=C2N=CN=N2)NO1 [DDD01062116]
- % viability: 1.259%

SMILES: COCCC(=O)N1Cc2[nH]c3c(C)c(-c4cccs4)nn3c(=O)c2C1 [DDD01056578]
- % viability: 1.121%

SMILES: Cc1nc(N2CCCC2)ncc1-c1cc(=O)n2ncnc2[nH]1 [DDD01038581]
- % viability: 1.014%

SMILES: CCCn1ncc(-c2nc3c[nH]n(CC)c-3n2)c1C [DDD01252709]
- % viability: 1.088%

SMILES: COCC(=O)N1Cc2[nH]c3c(C)c(-c4cccs4)nn3c(=O)c2C1 [DDD01056747]
- % viability: 0.9901%

SMILES: CCc1ccc(C(C)NC(=O)CCC2=NC(=C3N=CN=N3)NO2)cc1 (centres unmarked) [DDD01068289]
- % viability: 1.032%

SMILES: Cc1[nH]n(-c2ccc(F)cc2)c2nnc(N)c1-2 [DDD01065623]
- % viability: 1.104%

SMILES: O=C(CNC(=O)N1CCc2c([nH]c3ccc(Cl)cc23)C1)N1CCOCC1 [DDD01035668]
- % viability: 1.056%

SMILES: Cc1[nH]c2cc(C3CCN(Cc4ccccc4F)C3)nn2c(=O)c1C (centres unmarked) [DDD01060615]
- % viability: 0.9944%

SMILES: Clc1cccc(-c2cccc(N3CCC(NC4CCOCC4)CC3)c2)c1 [DDD01252000]
- % viability: 1.106%

SMILES: COc1cc2c(cc1-c1nc3c[nH]n(C(C)C(C)C)c-3n1)OCO2 (centres unmarked) [DDD01255421]
- % viability: 1.199%

SMILES: CCC(CO)N(Cc1cccnc1)C(=O)c1ccc(C(F)(F)F)nc1O (centres unmarked) [DDD01253913]
- % viability: 1.193%

SMILES: CCc1c(C)[nH]c2cc(C3CCN(Cc4ccc(F)cc4)C3)nn2c1=O (centres unmarked) [DDD01060568]
- % viability: 1.103%

SMILES: Fc1cccc(C2=NN=CC2=C2NC(CN3CCOCC3)=NO2)c1 [DDD01244908]
- % viability: 1.1236%

SMILES: COc1ccc(-c2c(C)nn3c(N)c(C#N)nnc23)cc1 [DDD01035158]
- % viability: 1.096%

SMILES: COc1ccc(-c2c(C(C)C)nn3c(N)c(C#N)nnc23)cc1 [DDD01035184]
- % viability: 0.9469%

SMILES: COc1cccc(Cn2nc(C)c3c(NC(=O)C(C)OC)[nH]nc32)c1 (centres unmarked) [DDD01063202]
- % viability: 1.059%

SMILES: CCn1[nH]cc2nc(-c3cc4c(cc3OC)OCO4)nc1-2 [DDD01244413]
- % viability: 1.126%

SMILES: Cn1nc(C2CC2)c(-c2ccc3c(c2)OCO3)c1N [DDD01074640]
- % viability: 1.305%

SMILES: CCc1nn2c(N)c(C#N)nnc2c1-c1ccc(OC)cc1 [DDD01035159]
- % viability: 1.1%

SMILES: Cc1[nH]n(C2CCS(=O)(=O)C2)c(=O)c1CCc1ccccc1 (centres unmarked) [DDD01026977]
- % viability: 1.342%

SMILES: COc1cc2c(cc1-c1nc3c[nH]n(C)c-3n1)OCO2 [DDD01248770]
- % viability: 1.141%

SMILES: CCc1cc(=O)n2nc(C3CCN(C(=O)c4ccncc4)CC3)cc2[nH]1 [DDD01057177]
- % viability: 1.239%

SMILES: COc1cccc(C2=NN=CC2=C2NC(CN3CCCC3)=NO2)c1 [DDD01247208]
- % viability: 1.119%

SMILES: CCc1c(C)[nH]c2cc(C3CCN(Cc4cccc(F)c4)C3)nn2c1=O (centres unmarked) [DDD01060569]
- % viability: 1.163%

SMILES: CC(=O)N1CCCN(C(=O)CCOc2ccc(C(C)C)cc2)CC1 [DDD01298039]
- % viability: 0.9627%

SMILES: Cc1[nH]n(-c2ccccc2)c2nc(C(C)(C)CN3CCN(C)CC3)nc1-2 [DDD01252143]
- % viability: 1.131%

SMILES: CCc1c(C)[nH]c2cc(C3CCN(Cc4cccnc4)C3)nn2c1=O (centres unmarked) [DDD01060570]
- % viability: 1.145%

SMILES: CCc1c(C)nn2c(=O)cc(C3CCN(C(=O)c4ccn(C)n4)C3)[nH]c12 (centres unmarked) [DDD01056907]
- % viability: 1.06%

SMILES: CSc1cccc(NC(=O)Nc2c(O)c3ccccc3oc2=O)c1 [DDD01037688]
- % viability: 1.182%

SMILES: COc1cc(F)ccc1-c1nc2c(C3CC3)[nH]n(C)c-2n1 [DDD01248843]
- % viability: 1.111%

SMILES: CCc1cc(=O)n2nc(C3CCN(C(=O)c4cccnc4)CC3)cc2[nH]1 [DDD01057176]
- % viability: 1.192%

SMILES: COCCC(=O)N1CCC(c2cc(=O)n(C)[nH]2)C1 (centres unmarked) [DDD01060470]
- % viability: 1.179%

SMILES: Cc1[nH]n(C2CCS(=O)(=O)C2)c(=O)c1Cc1cccc(Cl)c1 (centres unmarked) [DDD01026994]
- % viability: 1.159%

SMILES: CCc1ccc(NC(=O)Nc2c(O)c3ccccc3oc2=O)cc1 [DDD01037337]
- % viability: 1.219%

SMILES: CCCc1nn(C)c(N)c1-c1ccc2c(c1)OCO2 [DDD01074641]
- % viability: 1.2104%

SMILES: Cc1[nH]n(C2CCS(=O)(=O)C2)c(=O)c1Cc1ccccc1 (centres unmarked) [DDD01026976]
- % viability: 1.15%

SMILES: COCCCC(=O)N1CC(=O)Nc2cc(Br)ccc21 [DDD01075689]
- % viability: 1.221%

SMILES: CCc1cc(=O)n2nc(C3CCN(C(=O)c4ccccn4)CC3)cc2[nH]1 [DDD01057364]
- % viability: 1.067%

SMILES: Cn1ccc(C(=O)N2CCCC(c3cc(=O)n(C)[nH]3)C2)n1 (centres unmarked) [DDD01060541]
- % viability: 0.9912%

SMILES: CCC(=O)Nc1[nH]nc2c1c(C)nn2Cc1cccc(OC)c1 [DDD01063148]
- % viability: 1.182%

SMILES: COc1cc(OC)c(-c2nc3c(C4CC4)[nH]n(C)c-3n2)cc1OC [DDD01244474]
- % viability: 0.9472%

SMILES: COc1cc2c(cc1-c1nc3c[nH]n(C(C)C4CC4)c-3n1)OCO2 (centres unmarked) [DDD01244142]
- % viability: 1.215%

SMILES: Cc1ccc(S(=O)(=O)Cc2noc([C@@H]3C[C@@H](O)CN3C(C)C)n2)cc1 [DDD01025534]
- % viability: 1.063%

SMILES: CN(Cc1ccc(F)c(F)c1)C(=O)CCC1=NC(=C2N=CN=N2)NO1 [DDD01062114]
- % viability: 1.185%

SMILES: Cc1nnsc1C(=O)N1CCCCC1c1cc2[nH]c(C)c(C)c(=O)n2n1 (centres unmarked) [DDD01059036]
- % viability: 1.123%

SMILES: COc1ccc(F)cc1-c1nc2c(C3CC3)[nH]n(C)c-2n1 [DDD01250494]
- % viability: 1.074%

SMILES: Cc1[nH]n(C2CCCCC2)c2nc(C(C)(C)CN3CCOCC3)nc1-2 [DDD01254749]
- % viability: 1.099%

SMILES: CCn1[nH]cc2nc(-c3cc(OC)c(OC)cc3OC)nc1-2 [DDD01254934]
- % viability: 1.131%

SMILES: Cc1ncc(CN2CCc3[nH]c4cc(C(C)(C)C)nn4c(=O)c3C2)n1C [DDD01058400]
- % viability: 1.122%

SMILES: Cc1[nH]c2cc(C3CCN(Cc4cccc(F)c4F)C3)nn2c(=O)c1C (centres unmarked) [DDD01270135]
- % viability: 0.8996%

SMILES: CCc1nn(C)c(N)c1-c1ccc2c(c1)OCO2 [DDD01074639]
- % viability: 1.278%

SMILES: CN(CCCc1ccccc1)C(=O)CCC1=NC(=C2N=CN=N2)NO1 [DDD01062165]
- % viability: 0.9845%

SMILES: Cc1cccc(C2N3CCC4(CC3)c3[nH]c5ccccc5c3CCN24)n1 (centres unmarked) [DDD01058402]
- % viability: 1.009%

SMILES: Cc1[nH]n(C2CCS(=O)(=O)C2)c(=O)c1Cc1ccccc1Cl (centres unmarked) [DDD01026964]
- % viability: 1.154%

SMILES: Cc1nc(O)cc(CCNC(=O)CC[C@@H]2CCCN3CCCC[C@H]23)n1 [DDD01256003]
- % viability: 1.201%

SMILES: CCn1[nH]cc2nc(-c3ccc(OC)c(COC)c3)nc1-2 [DDD01253750]
- % viability: 1.204%

SMILES: CCc1nc(CN(C)C2CCN(CCn3cc(C#N)cn3)C2)no1 (centres unmarked) [DDD01304196]
- % viability: 1.045%

SMILES: CCc1c(C)nn2c(=O)cc(C3CCN(C(=O)C4CC4)C3)[nH]c12 (centres unmarked) [DDD01057056]
- % viability: 1.097%

SMILES: CCc1cc(=O)n2nc(C3CCCN3C(=O)c3ccccn3)cc2[nH]1 (centres unmarked) [DDD01057178]
- % viability: 1.278%

SMILES: Cc1[nH]n(Cc2ccc(F)cc2)c2nnc(N)c1-2 [DDD01012470]
- % viability: 1.161%

SMILES: Cc1ccc(CN2CCc3c([nH]c4cc(C5CC5)nn4c3=O)C2)s1 [DDD01058491]
- % viability: 1.123%

SMILES: Cn1cc(C(=O)N2CCCC(c3cc(=O)n(C)[nH]3)C2)cn1 (centres unmarked) [DDD01060486]
- % viability: 1.105%

SMILES: Cc1ncsc1C(=O)N1CCCCC1c1cc2[nH]c(C)c(C)c(=O)n2n1 (centres unmarked) [DDD01059037]
- % viability: 1.19%

SMILES: COc1cccc(CN(C)CC2=Nc3ccccc3S(=O)(=O)N2)c1 [DDD01073248]
- % viability (Stg V Gam primary screen: Inhibition % (2uM) (n=2)): 1.218%

SMILES: CCc1c(C)[nH]c2cc(C3CCN(Cc4ccccc4F)C3)nn2c1=O (centres unmarked) [DDD01270117]
- % viability: 0.9474%

SMILES: Cc1nsc(N2CCCN(CC(=O)N(C)C3CC3)CC2)n1 [DDD01066804]
- % viability: 1.153%
